# In PubChem BioAssay:
# “And” between values parts separate entries of the source, which are not always exact repeats. Identical values can stand only once. Inconclusive results are not listed. For part of these data: Entries with a potency or affinity are not part of this list. The source made the active and inactive calls. Unless noted, no rule for the calls is given here.
# Key:
# [1] = blockers of polyQ-driven CASP3 activation – cell-based (AID 1583); conditions: polyglutamine-induced caspase-3 activation, cell assay; stronger effect = higher value;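 tested at 10 µM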
# [2] = yeast 75Q aggregation reduction – 75Q-TubU reporter (AID 1593); conditions: Yeast 75Q polyglutamine aggregation reporter
# [3] = restoration of touch response, mutant HTT neurons – whole organism, C. elegans mechanosensory neurons, N-terminal huntingtin (AID 1599); conditions: C. elegans polyQ-huntingtin mechanosensory neurons, stronger effect = higher value
# [4] = blockers of cytochrome c efflux from mitochondria – biochemical, purified mitochondria (AID 1603); conditions: stronger effect = lower value;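 also: mouse liver mitochondria challenged with calcium chloride; signal normalized to the plate average as 100%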
# [5] = polyglutamine aggregate formation blockers (AID 1604); conditions: polyglutamine-induced protein aggregation inhibition assay; stronger effect = higher value; tested at 2.5 µM
# [6] = compounds altering circadian rhythm period length – cell-based, LOPAC library, luminescence reporter (AID 2774); conditions: circadian reporter cells, at 7 µM, actives lie on both sides;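 also: values are relative to mean of DMSO wells on each plate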
# [7] = test system: Hepatitis C virus NS3 helicase; test: blockers of NS3h binding to ssDNA – biochemical, fluorescence polarization, LOPAC1280 library, primary screen (AID 687035; in the data active = inhibition above about 37%); conditions: Purified HCV NS3 helicase, Cy5-dT15 ssDNA binding fluorescence polarization; stronger effect = higher value; concentration not given here
# [8] = compounds altering Cy5-DNA-NS3h complex signal – biochemical, LOPAC1280, artefact control for HCV NS3 helicase inhibitor project (AID 687037); conditions: Cy5-DNA-NS3h complex fluorescence interference counterscreen
# [9] = blockers of cellular phospholipid synthesis – cell-based, LOPAC library, screen 4, primary screen (AID 1347384); conditions: animal cells, phospholipid biosynthesis inhibition screen; at 10 µM
# [10] = compounds altering viability of human ES cells (AID 493140); conditions: human embryonic stem cell survival screen; stronger effect = higher value;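 also: cells exposed to compounds for four days before counting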
# [11] = test system: Aerobactin synthetase IucA (Klebsiella pneumoniae); test: inhibition of K. pneumoniae IucA enzyme – biochemical, Tocris library, absorbance (AID 1345561); conditions: purified IucA enzyme assay, absorbance (OD) read-out; stronger effect = lower value;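 tested at 8 µM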;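 also: 100% = enzyme without compound and 0% = no enzyme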
# [12] = molecular target: ATP-dependent translocase ABCB1 (Homo sapiens) (UniProt P08183); test: P-glycoprotein substrate transport blockade – cell-based (AID 377; in the data active = fluorescence slope change above about 50%); conditions: MDR1-expressing cells, fluorescent substrate accumulation slope; stronger effect = higher value; concentration not given here
# ATP-dependent translocase ABCB1 (Homo sapiens), sequence (P08183 whole entry, looked up): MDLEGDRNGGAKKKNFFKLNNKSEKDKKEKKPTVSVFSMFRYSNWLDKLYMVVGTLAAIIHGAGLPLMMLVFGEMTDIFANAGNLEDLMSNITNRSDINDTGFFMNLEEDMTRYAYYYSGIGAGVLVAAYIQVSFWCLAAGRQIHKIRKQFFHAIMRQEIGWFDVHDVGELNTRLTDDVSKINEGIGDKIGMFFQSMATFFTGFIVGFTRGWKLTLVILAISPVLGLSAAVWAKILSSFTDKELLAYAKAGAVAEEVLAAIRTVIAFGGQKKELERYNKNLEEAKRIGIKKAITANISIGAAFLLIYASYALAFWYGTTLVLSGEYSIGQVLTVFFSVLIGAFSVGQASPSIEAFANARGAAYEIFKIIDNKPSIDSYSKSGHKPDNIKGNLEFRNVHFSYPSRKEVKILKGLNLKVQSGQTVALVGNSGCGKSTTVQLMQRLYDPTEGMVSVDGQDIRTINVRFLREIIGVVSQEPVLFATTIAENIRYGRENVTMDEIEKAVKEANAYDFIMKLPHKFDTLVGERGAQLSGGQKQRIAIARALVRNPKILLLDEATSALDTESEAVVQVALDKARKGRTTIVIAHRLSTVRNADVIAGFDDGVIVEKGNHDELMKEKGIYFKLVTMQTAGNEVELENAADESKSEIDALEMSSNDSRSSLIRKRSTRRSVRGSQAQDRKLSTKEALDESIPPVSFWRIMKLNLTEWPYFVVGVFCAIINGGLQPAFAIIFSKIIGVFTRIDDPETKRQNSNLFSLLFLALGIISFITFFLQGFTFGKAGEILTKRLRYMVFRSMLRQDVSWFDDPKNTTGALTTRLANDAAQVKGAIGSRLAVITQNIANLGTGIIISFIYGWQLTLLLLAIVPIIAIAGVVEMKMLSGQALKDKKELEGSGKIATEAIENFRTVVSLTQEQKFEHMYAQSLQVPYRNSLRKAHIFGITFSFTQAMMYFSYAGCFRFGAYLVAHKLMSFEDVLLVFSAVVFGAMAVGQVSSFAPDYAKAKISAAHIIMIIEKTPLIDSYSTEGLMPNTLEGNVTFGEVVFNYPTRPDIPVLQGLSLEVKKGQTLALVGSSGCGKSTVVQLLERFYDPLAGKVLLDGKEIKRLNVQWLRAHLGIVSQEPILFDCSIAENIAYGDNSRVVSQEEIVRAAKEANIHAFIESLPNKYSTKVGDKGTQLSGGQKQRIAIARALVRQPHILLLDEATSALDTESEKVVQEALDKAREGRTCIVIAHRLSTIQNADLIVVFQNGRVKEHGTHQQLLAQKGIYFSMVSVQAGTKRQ
# [13] = molecular target: NAD(+) hydrolase SARM1 (Homo sapiens) (UniProt Q6SZW1); test: blocking NAD cleavage by SARM1 SAM-TIR – cell lysate, NAD-Glo luminescence (AID 1508614;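 active = compound whose remaining NAD level is above about 45 nM, limit read from the data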;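 also: higher remaining NAD means stronger inhibition of SARM1 NADase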); conditions: SAM-TIR HEK293T lysate NADase, at 1 µM, stronger effect = higher value
# NAD(+) hydrolase SARM1 (Homo sapiens), sequence (Q6SZW1 whole entry, looked up, the tested form may be a part): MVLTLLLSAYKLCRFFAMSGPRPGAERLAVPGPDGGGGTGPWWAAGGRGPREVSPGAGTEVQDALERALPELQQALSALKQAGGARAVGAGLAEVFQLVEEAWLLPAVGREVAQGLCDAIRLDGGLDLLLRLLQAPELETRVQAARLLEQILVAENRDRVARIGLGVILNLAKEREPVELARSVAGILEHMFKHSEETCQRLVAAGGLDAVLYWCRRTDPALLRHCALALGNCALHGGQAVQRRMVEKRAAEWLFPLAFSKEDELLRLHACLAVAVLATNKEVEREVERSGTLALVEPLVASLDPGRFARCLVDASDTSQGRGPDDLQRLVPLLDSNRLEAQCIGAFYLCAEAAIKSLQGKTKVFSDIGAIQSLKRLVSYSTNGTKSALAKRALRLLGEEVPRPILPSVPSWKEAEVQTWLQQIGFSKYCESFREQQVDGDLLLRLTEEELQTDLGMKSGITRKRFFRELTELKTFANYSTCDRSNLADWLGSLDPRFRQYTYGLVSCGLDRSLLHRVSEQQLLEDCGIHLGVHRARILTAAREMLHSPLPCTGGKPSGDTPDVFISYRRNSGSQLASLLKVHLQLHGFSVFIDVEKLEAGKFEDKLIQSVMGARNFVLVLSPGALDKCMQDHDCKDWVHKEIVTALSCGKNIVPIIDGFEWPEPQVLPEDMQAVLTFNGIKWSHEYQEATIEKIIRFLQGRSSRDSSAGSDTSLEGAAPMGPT
# [14] = molecular target: Mitogen-activated protein kinase 7 (Homo sapiens) (UniProt Q13164); test: Gal4-ERK5 driven luciferase induction – cell-based, HTS, primary screen (AID 1508626;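 active = luciferase signal above three times the same-plate solvent-only control wells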;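 also: luciferase driven by Gal4-ERK5 fusion binding five Gal4 sites before minimal TATA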); conditions: HeLa Gal4-ERK5 transactivation, 18 h, at 5 µM, stronger effect = higher value
# Mitogen-activated protein kinase 7 (Homo sapiens), sequence (Q13164 whole entry, looked up, the tested form may be a part): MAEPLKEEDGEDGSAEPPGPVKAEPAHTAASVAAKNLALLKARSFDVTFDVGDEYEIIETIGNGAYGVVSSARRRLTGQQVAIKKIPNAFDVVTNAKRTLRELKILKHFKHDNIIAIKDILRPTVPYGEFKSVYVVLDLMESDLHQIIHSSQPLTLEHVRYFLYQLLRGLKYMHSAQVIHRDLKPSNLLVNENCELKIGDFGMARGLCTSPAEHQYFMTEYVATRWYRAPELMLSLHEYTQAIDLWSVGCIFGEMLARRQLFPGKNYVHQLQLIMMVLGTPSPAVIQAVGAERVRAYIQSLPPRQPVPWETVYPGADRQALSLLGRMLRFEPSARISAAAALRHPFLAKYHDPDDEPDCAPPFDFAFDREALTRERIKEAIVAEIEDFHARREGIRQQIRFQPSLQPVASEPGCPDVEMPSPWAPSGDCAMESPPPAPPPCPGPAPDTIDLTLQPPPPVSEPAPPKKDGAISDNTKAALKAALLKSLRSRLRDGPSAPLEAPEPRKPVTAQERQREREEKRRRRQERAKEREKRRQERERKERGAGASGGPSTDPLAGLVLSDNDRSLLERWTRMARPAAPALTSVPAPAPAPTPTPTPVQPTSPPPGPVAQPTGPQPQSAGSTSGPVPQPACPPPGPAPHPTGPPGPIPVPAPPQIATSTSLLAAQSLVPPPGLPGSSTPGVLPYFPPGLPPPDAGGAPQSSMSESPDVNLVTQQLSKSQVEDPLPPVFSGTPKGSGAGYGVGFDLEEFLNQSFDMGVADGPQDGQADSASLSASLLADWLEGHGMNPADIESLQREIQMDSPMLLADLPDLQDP
# [15] = viability loss in pontine glioma line – cell-based, SU-DIPG-XXV, MIPE5.0, CellTiter-Glo, qHTS, dose response (AID 1347065; cut-off not given, nearly all actives have AC50 up to about 26 µM;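 also: cells exposed to compound for 48 hours before ATP readout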); conditions: CellTiter-Glo ATP luminescence
# [16] = viability loss in pontine glioma line – cell-based, SU-DIPG-XIII, MIPE4.0, CellTiter-Glo, qHTS, dose response (AID 1347061; cut-off not given, nearly all actives have AC50 up to about 37 µM;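 also: cells exposed to compound for 48 hours before readout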); conditions: CellTiter-Glo ATP luminescence
# [17] = viability loss in pontine glioma line – cell-based, JHH-DIPG-1, MIPE4.0, CellTiter-Glo, qHTS, dose response (AID 1347062; cut-off not given, nearly all actives have AC50 up to about 27 µM;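 as to AC50: cells exposed to compound for two days before readout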); conditions: JHH-DIPG-1 viability, CellTiter-Glo ATP luminescence
# [18] = viability loss in pontine glioma line – cell-based, SU-DIPG-IV, MIPE4.0, CellTiter-Glo, qHTS, dose response (AID 1347063; cut-off not given, nearly all actives have AC50 up to about 30 µM;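 also: compound exposure lasted 48 hours before the viability readout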); conditions: CellTiter-Glo ATP luminescence
# [19] = viability loss in pontine glioma line – cell-based, SU-DIPG-XIII, MIPE5.0, CellTiter-Glo, qHTS, dose response (AID 1347064; cut-off not given, nearly all actives have AC50 up to about 23 µM); conditions: CellTiter-Glo ATP luminescence
# [20] = growth inhibition of DIPG cells – cell-based, MIPE4.0 library, CellTiter-Glo luminescence, qHTS (AID 1347066; cut-off not given, nearly all actives have AC50 up to about 30 µM;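 also: cells exposed to compound for 48 hours before readout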); conditions: SU-DIPG-VI viability, CellTiter-Glo ATP luminescence
structure (smiles),measurement,setting,value
CN1C2CCC1CC(OC(c1ccccc1)c1ccccc1)C2 (stereo not given),inhibition,[1],-6.22%
same,score,[2],1.2
same,rescue above control,[3],-5.92
same,cytochrome c release ratio,[4],1
same,inhibition of aggregation,[5],62%
same,period change,[6],0.035 h (inactive)
same,inhibition,[7],-5% (inactive)
same,fluorescence ratio (interference),[8],1 (inactive)
same,outcome,[9],inactive
CO[C@H]1/C=C/O[C@@]2(C)Oc3c(C)c(O)c4c(O)c(c5c(c4c3C2=O)NC2(CCN(CC(C)C)CC2)N=5)=NC(=O)/C(C)=C\C=C\[C@H](C)[C@H](O)[C@@H](C)[C@@H](O)[C@@H](C)[C@H](OC(C)=O)[C@@H]1C,survival,[10],5.5 (inactive)
C=C1/C(=C\C=C2/CCC[C@]3(C)[C@@H]([C@H](C)/C=C/[C@@H](O)C4CC4)CC[C@@H]23)C[C@@H](O)C[C@@H]1O,remaining activity,[11],98% (inactive)
O=c1[nH]c2ccccc2c2ccccc12,period change,[6],0.13 h (inactive)
same,inhibition,[7],-3% (inactive)
same,fluorescence ratio (interference),[8],1 (inactive)
same,outcome,[9],inactive
CC(C(O)c1ccc(O)cc1)N1CCC(Cc2ccccc2)CC1 (stereo not given),fluorescence slope change,[12],23.8% (inactive)
same,period change,[6],0.3 h (inactive)
same,survival,[10],3.25 (inactive)
same,inhibition,[7],-4% (inactive)
same,fluorescence ratio (interference),[8],0.9 (inactive)
same,outcome,[9],inactive
COc1cc(N)c(Cl)cc1C(=O)N[C@@H]1CCN(CCCOc2ccc(F)cc2)C[C@@H]1OC,remaining activity,[11],111% (inactive)
CN(C)CC/C=C1/c2ccccc2COc2ccccc21,inhibition,[1],-9.13%
same,score,[2],1.4
same,rescue above control,[3],2.19
same,cytochrome c release ratio,[4],0.69
same,inhibition of aggregation,[5],92.3%
same,remaining activity,[11],123% (inactive)
CCN(CC)CCOc1ccc(C(=C(Cl)c2ccccc2)c2ccccc2)cc1,remaining NAD,[13],10 nM (inactive)
same,luciferase signal,[14],68 AU (inactive)
C[C@]12C=CC(=O)C=C1CC[C@@H]1[C@@H]2[C@@H](O)C[C@@]2(C)[C@H]1CC[C@]2(O)C(=O)COC(=O)CCC(=O)O,remaining NAD,[13],10 nM (inactive)
same,luciferase signal,[14],80 AU (inactive)
CCC(=O)NS(=O)(=O)c1ccc(-c2c(-c3ccccc3)noc2C)cc1,outcome,[15],inactive
CO[C@H]1O[C@@H]2O[C@@]3(C)CC[C@H]4[C@H](C)CC[C@@H]([C@H]1C)[C@@]24OO3,outcome,[16],inactive
same,outcome,[17],inactive
same,outcome,[18],inactive
same,outcome,[19],inactive
same,outcome,[15],inactive
same,outcome,[20],inactive
same,remaining NAD,[13],10 nM (inactive)
COc1cccc2c1C(=O)c1c(O)c3c(c(O)c1C2=O)C[C@@](O)(C(C)=O)C[C@@H]3OC1CC(N)C(O)C(C)O1 (stereo not given in full),fluorescence slope change,[12],95.8% (active)
same,survival,[10],2.17 (inactive)
same,remaining activity,[11],110% (inactive)
CC(C)N=c1cc2n(-c3ccc(Cl)cc3)c3ccccc3nc-2cc1Nc1ccc(Cl)cc1,fluorescence slope change,[12],72.8% (active)
same,survival,[10],11.8 (inactive)
same,remaining NAD,[13],10 nM (inactive)
same,luciferase signal,[14],104 AU (inactive)
CC[C@]1(O)CC2CN(CCc3c([nH]c4ccccc34)[C@@](C(=O)OC)(c3cc4c(cc3OC)N(C)[C@H]3[C@@](O)(C(N)=O)[C@H](O)[C@]5(CC)C=CCN6CC[C@]43[C@@H]65)C2)C1 (stereo not given in full),AC50,[17],0.0469 µM (active)
CO/N=C(/C(=O)N[C@@H]1C(=O)N2C(C(=O)O)=C(COC(N)=O)CS[C@H]12)c1ccco1,fluorescence slope change,[12],-2.3% (inactive)
same,survival,[10],3.92 (inactive)
Nc1nc2ccc(Cl)cc2c2nc(-c3ccco3)nn12,period change,[6],0.275 h (inactive)
same,inhibition,[7],-2% (inactive)
same,fluorescence ratio (interference),[8],1 (inactive)
same,remaining activity,[11],120% (inactive)
same,outcome,[9],inactive
CCCCC[C@H](O)/C=C/[C@H]1[C@H](O)CC(=O)[C@@H]1CCCCCCC(=O)O,survival,[10],35.2 (inactive) and 136 (inactive)
same,remaining activity,[11],115% (inactive)
same,outcome,[16],inactive
same,outcome,[17],inactive
same,outcome,[18],inactive
same,outcome,[15],inactive
same,outcome,[20],inactive
CC(=O)N1CCN(c2ccc(OC[C@H]3CO[C@](Cn4ccnc4)(c4ccc(Cl)cc4Cl)O3)cc2)CC1,period change,[6],-0.195 h (inactive)
same,survival,[10],3.25 (inactive)
same,inhibition,[7],-5% (inactive)
same,fluorescence ratio (interference),[8],1 (inactive)
same,remaining activity,[11],114% (inactive)
same,AC50,[17],23.5 µM (active)
same,outcome,[9],inactive
same,luciferase signal,[14],40 AU (inactive)
CN1CCN(c2nc3cc(C(F)(F)F)ccc3n3cccc23)CC1,period change,[6],-0.085 h (inactive)
same,inhibition,[7],-3% (inactive)
same,fluorescence ratio (interference),[8],1 (inactive)
same,outcome,[9],inactive
Cc1sc(N)c(C(=O)c2cccc(C(F)(F)F)c2)c1C,remaining activity,[11],120% (inactive)
